KinaseGlo FLuc: Kinase-Glo luciferase inhibition (counter-screen) | actives 0.28% (n = 200,000) | Potency, µM (series often up to 38.3 µM), inactives show at the highest dose activity change, negative = inhibition, hits mostly inhibitors | AID 1379 | Q27757 | Kinase-Glo luciferase, ATP luminescence, 8 min; note: nearly all actives have a fitted effect of over 60% in size
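Compound is pinned into ATP-containing buffer (10 uM ATP, imidazole pH 7.2, 7 mM MgCl2). Kinase-Glo luciferase reagent is then added. Light output is recorded following an 8-min room-temperature incubation.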
Gal4-VP16 FLuc: Gal4-VP16 reporter inhibition counter-screen; Drosophila S2 Gal4-VP16 UAS-luciferase, luminescence, 20 h; Potency, µM (highest dose often 53.6 µM), without a hit: at the highest dose activity, negative = inhibition, most hits filed as inhibitors; actives 3.5% (n = 310,000); AID 2546;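 note: Gal4-VP16 expression switched on by copper sulfate through the metallothionein promoter; nearly all actives have a fitted effect of over 50% in size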
RORg inh: ROR gamma (mouse) transcription inhibition | AID 2551 | P51450 | actives 5.4% (n = 310,000) | Drosophila S2 Gal4-RORgamma UAS-luciferase reporter, 20 h | Potency, µM (doses to about 53.6 µM), inactives show at the highest dose activity change, negative = inhibition, actives largely listed as inhibitors; note: nearly all actives have a fitted effect of over 60% in size
Target sequence (P51450 whole entry, looked up, the tested form may be a part): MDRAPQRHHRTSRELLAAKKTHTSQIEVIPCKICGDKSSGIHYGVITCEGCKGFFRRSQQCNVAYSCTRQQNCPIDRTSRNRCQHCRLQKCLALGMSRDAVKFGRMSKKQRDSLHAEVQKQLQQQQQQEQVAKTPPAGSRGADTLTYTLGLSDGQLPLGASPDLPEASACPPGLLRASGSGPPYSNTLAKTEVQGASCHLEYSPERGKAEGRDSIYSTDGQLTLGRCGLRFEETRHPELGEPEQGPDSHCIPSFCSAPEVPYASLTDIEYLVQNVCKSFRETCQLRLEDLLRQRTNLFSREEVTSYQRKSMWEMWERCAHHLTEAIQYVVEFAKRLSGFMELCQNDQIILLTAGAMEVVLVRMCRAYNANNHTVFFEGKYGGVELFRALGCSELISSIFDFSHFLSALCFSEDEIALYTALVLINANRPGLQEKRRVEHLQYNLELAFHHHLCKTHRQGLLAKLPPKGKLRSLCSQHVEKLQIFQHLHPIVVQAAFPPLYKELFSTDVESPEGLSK
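Using a luciferase readout, inhibitors were identified by reduced reporter activity in Drosophila cells coexpressing a copper-inducible Gal4–ROR gamma fusion and UAS-driven Photinus luciferase, incubated 20 hr after 700 uM copper sulfate.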
* hit, by the source's call; ? = inconclusive; . = no result given; [ ] = another dose, or the depositor's remark. This is a sample that favours compounds with a hit; in the whole collection about 6.2% have one here. Calls come from the whole dose curve; as a rule, active = well fitted curve in the direction sought with a large enough effect; inconclusive = small, poorly fitted or top-dose-only effect, or another doubt; inactive = no such curve, though single readings can be large; an effect the other way counts as inactive or inconclusive. % is set by controls: 0 for no effect and ±100 for the full control effect; potency is the fitted concentration of half-maximal effect.

SMILES	KinaseGlo FLuc	Gal4-VP16 FLuc	RORg inh
O=C(Nc1ccc(CN2CCOCC2)cc1)c1cc2ccccn2n1	-16%	20µM*	10µM*
O=C(O)c1ccc(NC(=S)NC2CCCCC2)cc1	-5%	-10%	-7%
COc1ccccc1-n1c(C)cc(SC)c(C(C)=O)c1=S	-1%	5%	-5%
CCOC(=O)c1ccc(NC(=O)C(=O)NCc2ccco2)cc1	-6%	5%	-19%
COc1cc(NS(=O)(=O)c2cn(C)cn2)cc(OC)c1OC	.	-2%	-12%
COc1cccc(Cn2c(=O)c(-c3ccc(F)c(F)c3)nc3cncnc32)c1	0%	-3%	1%
COc1ccc(CCC(=O)c2c(O)cc(O[C@@H]3O[C@H](CO)[C@@H](O)[C@H](O)[C@H]3O[C@@H]3O[C@@H](C)[C@H](O)[C@@H](O)[C@H]3O)cc2O)cc1O	.	8%	-5%
Cc1cccc(-c2cc(C(=O)Nc3ccc4c(c3)OCCO4)c3ccccc3n2)c1	-20%	5%	18%
CN(C)c1ccc(/C=N/NC(=S)NCc2ccco2)cc1	0%	5µM*	1.8µM*
O=C(Nc1ccccc1N1CCCCC1)c1cccc([N+](=O)[O-])c1	0%	-3%	11%
CCn1c(=O)c2c3c(sc2n2cnnc12)CCC3	-7%	4%	0%
CCOc1cc(CNn2cnnc2SCC(=O)NC(C)(C)C)ccc1OCC(=O)NC(C)(C)C	1%	-15%	8%
COc1ccc2nc(NNC(=O)COc3ccccc3)sc2c1	-1%	-7%	7.1µM*
COc1ccccc1CNC(=S)NCc1ccc(F)cc1	.	7.9µM*	7.1µM*
O=C(Cc1ccccc1)N/N=C/c1ccc2cccc(O)c2n1	-1%	?	7.9µM*
COc1cccc(NC(=S)NN2C(C)CCCC2C)c1 (stereo unspecified)	0%	5.6µM*	2.2µM*
CCOc1ccccc1Oc1cn[nH]c1-c1ccc(OCC(=O)NN)cc1O	.	-3%	0%
CC(C)OC(=O)c1cccnc1SCc1cc(=O)n2ccccc2n1	9%	-3%	12%
CCC(=O)Nc1cc(ON=C(C)C)cc([N+](=O)[O-])c1	-2%	0%	2%
CCOC(=O)N1CCN(CC(O)COc2ccc(C)cc2C(C)(C)C)CC1 (stereo unspecified)	-1%	-17%	44%
COc1ccc(CC(=O)NCc2n[nH]c(=S)n2-c2ccc(F)cc2)cc1	-3%	3%	-14%
COc1ccc(C(=O)NC2CC3CCCC(C2)N3CC(C)C)cc1 (stereo unspecified)	.	-6%	-7%
Cc1ccccc1NC(=S)NCc1ccc2c(c1)OCO2	-5%	10µM*	2.5µM*
COc1ccc(-n2cc(CN(C)CCO)c(-c3cccc(F)c3)n2)cc1	?	-20%	11%
COc1cccc2c1C(=O)c1c(O)c3c(c(O)c1C2=O)C[C@@](O)(C(=O)CO)C[C@H]3O[C@H]1C[C@@H](N)[C@H](O)[C@@H](C)O1.[W]	-7%[7.66 µM]	.	.
SMILES	KinaseGlo FLuc	Gal4-VP16 FLuc	RORg inh
Oc1ccc(N=Nc2nc(-c3ccccc3)c(-c3ccccc3)[nH]2)cc1	1%	?	13µM*
Cc1ccc(-c2cc(Cc3ccc(F)cc3)c(=O)[nH]n2)cc1	.	18%	9%
N#CCCn1c(=O)c(-c2ccc(Cl)cc2)nc2cnc(OCc3ccccc3)nc21	-2%	5%	-12%
c1ccc(-c2cc(-c3ccncc3)nc3ccc4ccccc4c23)cc1	-3%	?	8.9µM*
COc1cc(CNCc2c[nH]c3ccccc23)cc(OC)c1	0%	-15%	?
O=C(NC(c1ccc(Cl)cc1)c1cc(Cl)c2cccnc2c1O)c1cccnc1 (stereo unspecified)	1%	0.71µM*	0.71µM*
O=C(NCCN1C(=O)S/C(=C\c2ccc(F)cc2)C1=O)c1cccc(S(=O)(=O)N2CCOCC2)c1	-2%	-6%	14%[10 µM]
Cc1nc(NS(=O)(=O)c2ccc(Cl)s2)c2c3c(sc2n1)CCCC3	.	-4%	15%
CCN(CC)c1ccc(/C=C/C(=O)C2C(=O)C=C(C)OC2=O)cc1 (stereo unspecified)	?	?	13µM*
CCCC(=O)Nc1ccc(C(=O)NNC(=O)c2cccs2)cc1	1%	6%	14%
O=C(NC(=S)Nc1nc(-c2ccc([N+](=O)[O-])cc2)cs1)c1ccco1	.	?	2.2µM*
Cc1ccc(-c2n[nH]c(=S)n2Cc2ccccc2)cc1	1%	6.3µM*	2.8µM*
COc1ccc(C(=O)OCC(=O)N2C(C)CCCC2C)cc1[N+](=O)[O-] (stereo unspecified)	0%	-7%	-11%

Screens from PubChem.
